Screen size: about 2,400 compounds; about 580 (24%) were called active.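 How the source made its calls: active means activity change at or above the mean plus 3 SD of buffer wells without dofetilide, per plate; inactive means the rest.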 These entries were drawn from the full list.

Sequence of Potassium voltage-gated channel subfamily KQT member 2 (Rattus norvegicus) (O88943 whole entry, looked up): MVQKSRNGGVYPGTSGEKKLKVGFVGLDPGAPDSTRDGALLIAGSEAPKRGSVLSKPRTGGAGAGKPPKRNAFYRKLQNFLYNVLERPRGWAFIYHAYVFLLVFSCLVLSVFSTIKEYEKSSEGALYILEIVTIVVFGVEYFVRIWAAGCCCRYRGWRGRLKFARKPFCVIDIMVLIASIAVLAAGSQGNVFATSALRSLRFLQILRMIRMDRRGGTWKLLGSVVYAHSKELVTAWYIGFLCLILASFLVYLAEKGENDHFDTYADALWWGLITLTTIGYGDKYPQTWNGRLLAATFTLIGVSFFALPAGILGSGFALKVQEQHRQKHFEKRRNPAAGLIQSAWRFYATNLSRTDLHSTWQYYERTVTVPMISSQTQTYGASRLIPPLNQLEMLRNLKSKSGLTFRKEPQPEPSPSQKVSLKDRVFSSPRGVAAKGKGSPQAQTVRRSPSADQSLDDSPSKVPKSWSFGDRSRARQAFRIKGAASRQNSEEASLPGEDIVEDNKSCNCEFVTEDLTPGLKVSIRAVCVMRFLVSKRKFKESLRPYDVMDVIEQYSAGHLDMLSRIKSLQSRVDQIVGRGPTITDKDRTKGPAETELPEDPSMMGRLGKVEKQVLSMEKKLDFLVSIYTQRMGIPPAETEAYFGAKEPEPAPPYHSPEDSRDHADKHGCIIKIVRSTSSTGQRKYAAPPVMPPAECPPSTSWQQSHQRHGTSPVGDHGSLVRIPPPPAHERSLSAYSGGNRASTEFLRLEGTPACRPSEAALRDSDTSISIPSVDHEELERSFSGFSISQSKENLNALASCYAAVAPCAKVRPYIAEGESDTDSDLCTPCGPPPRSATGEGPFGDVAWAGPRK

The experiment concerns the target Potassium voltage-gated channel subfamily KQT member 2 (Rattus norvegicus) (UniProt O88943). The experiment can be described thus: rat KCNQ2 channel activation by compounds alone, confirmation, counter-screen for hERG block protector project, cell-based, CHO, FluxOR thallium flux (AID 1942).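 Further: normalized value minus buffer-control mean plus three SD of buffer wells.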 The settings on record: CHO-KCNQ2 cells, FluxOR thallium flux fluorescence; at 10 µM; active compounds read high. In general terms: Counterscreens check selectivity or assay interference.
Regarding `CN1CCN(C(=S)NC(=O)c2ccc(C(C)(C)C)cc2)CC1`, the activity change, less the hit threshold was -16.2% (inactive). The figure for `O=C(CCc1nc(-c2ccccc2)no1)N1CCCC1` is -20.7% (inactive); for `CC1=NN(c2ccccc2)C(=O)/C1=C/c1ccc(-c2ccc(C)c(C(=O)O)c2)o1` it is -18.9% (inactive); for `C/C(=N/NC(=O)c1ccncc1)c1ccc2c(c1)OCO2` it is -22.1% (inactive). The figure for `COc1ccc2ncc(OC(C)=O)cc2c1` is -7.9% (inactive); for `Cc1ccc(CNC(=O)C2=CCN(S(=O)(=O)c3ccc(C)cc3)CC2)cc1` it is -15.1% (inactive); for `O=c1cc(-c2ccccc2)nc2c(-c3ccccc3)c(C(F)(F)F)[nH]n12` it is 59.6% (active). To `Cc1ccc2c(c1)c1nnc(SCC(=O)Nc3ccc(N(C)C)cc3)nc1n2CC(=O)O` belongs -16.6% (inactive). Regarding `Cn1nnnc1Sc1ncnc2scc(-c3ccc(F)cc3)c12`, the activity change, less the hit threshold is -21.3% (inactive). To `CC(NC(=O)C1CCN(S(=O)(=O)c2cccc3cccnc23)CC1)c1ccccc1` (centres undefined) belongs 0.9% (active). For the compound `Cc1ccnc(SCCn2c(N3CC(C)OC(C)C3)nc3c2c(=O)n(C)c(=O)n3C)n1` (centres undefined), the activity change, less the hit threshold was -16.5% (inactive). The figure for `CCOc1ccc(NC(=O)c2ccc(NC(=O)CSc3nc4ccccc4c(=O)[nH]3)cc2)cc1` is -13.5% (inactive); for `COc1ccc(-c2cnn(C3CCS(=O)(=O)C3)c2N)cc1` (centres undefined) it is -16.8% (inactive).

As for `Cc1nc(NCc2cccnc2)c2c3c(sc2n1)CC(C)CC3` (centres undefined), the activity change, less the hit threshold was 26.7% (active). The figure for `Cc1nnc(SCC2=C(C(=O)O)N3C(=O)C(NC(=O)Cn4nc(C(F)F)cc4C)C3SC2)s1` (centres undefined) is -16.5% (inactive); for `Cc1cc(=S)nc(-c2ccccn2)[nH]1` it is -4.4% (inactive); for `O=C(Nc1ccccc1)N1CCSc2cc(Cl)ccc21` it is -9.1% (inactive).

As for `Cc1nnc(NC(=O)C2CCCN(S(=O)(=O)c3ccccc3C(F)(F)F)C2)s1` (centres undefined), the activity change, less the hit threshold was 4.9% (active). The figure for `CC(C)COn1c(=S)[nH]c2ccccc2c1=O` is 11.1% (active); for `C/C(=N\NC(=O)c1ccc(Cl)cc1)c1ccc(Br)s1` it is -6.9% (inactive). Consider `CCOC(=O)C1=NN(C(=O)c2cccc(Br)c2)C(O)(C(C)(C)C)C1` (centres undefined), for which the activity change, less the hit threshold was 87.6% (active). The figure for `Cc1ccccc1OC(=O)n1c(=S)oc2cc(Cl)ccc21` is 9.7% (active).

Turning to `CC(/C=C1\N=C(SCc2ccccc2Cl)SC1=O)=C\c1ccccc1`, the activity change, less the hit threshold is -10.1% (inactive). To `Cc1[nH]n(-c2cccc3ccccc23)c(=O)c1/C=N/c1sc2c(c1C#N)CCC2` belongs -0.6% (inactive). With `CCC(=O)Nc1nnc(-c2ccccn2)o1`, the activity change, less the hit threshold was -22.5% (inactive).

For `Cc1ccc(C(=C2C3C=CC2C2C(=O)NC(=O)C32)c2ccc(C)cc2)cc1` (centres undefined), the activity change, less the hit threshold is -17.1% (inactive). Take `O=C(OCc1ccc([N+](=O)[O-])cc1)c1cc2ccccc2oc1=O`: the activity change, less the hit threshold was -21.1% (inactive). With `O=C1NC(=S)S/C1=C\c1ccc2ccccc2c1`, the activity change, less the hit threshold is 53.3% (active).

On to `Cn1ccnc1C(O)c1cccc(OCc2ccccc2)c1` (centres undefined), for which the activity change, less the hit threshold is -25.3% (inactive). Take `COc1cccc(OCC(=O)NNC(=O)C(=O)Nc2ccc(OC)cc2OC)c1`: the activity change, less the hit threshold was 15.4% (active).

As for `COc1ccc(-c2cc(C(F)(F)F)nc(N3CCCCC3)n2)cc1OC`, the activity change, less the hit threshold is -16.3% (inactive). The figure for `C/C(=N\NC(=O)c1ccoc1C)c1cccc2ccccc12` is 55% (active). The figure for `O=C(O)c1cc(NN=C2c3ccccc3-c3ccccc32)ccc1Cl` is 32.4% (active); for `CCC(C)(C(=O)NC1CCCC1)N(Cc1ccco1)C(=O)c1ccccn1` (centres undefined) it is -21.1% (inactive). The figure for `Cn1cc([N+](=O)[O-])c(C(=O)NCc2cc3cc(Cl)ccc3[nH]2)n1` is -13.6% (inactive); for `O=C(O)CCSc1ncnc2sc(-c3ccccc3)cc12` it is 22.1% (active).

For the compound `O=C(NC(=S)Nc1ccccc1N1CCCC1)c1ccc([N+](=O)[O-])cc1`, the activity change, less the hit threshold was -8.4% (inactive). The figure for `CCCC(=O)NC(=S)Nc1nc(-c2ccc(OC)cc2)cs1` is -16.3% (inactive); for `CC1=NNC(=O)C1CC(=O)N/N=C/C=C/c1ccccc1` (centres undefined) it is -21.4% (inactive); for `CC(=O)Nc1ccc2nc(NC(=O)c3ccc([N+](=O)[O-])o3)sc2c1` it is -16.8% (inactive). To `O=c1c(Cc2ccccc2)c(O)nc2n1CCCS2` belongs -10.3% (inactive); to `O=C(COc1ccc(S(=O)(=O)NCc2ccccc2)cc1Cl)NCC1CCCO1` (centres undefined), -14.4% (inactive); to `Cc1nc(-c2cc(C#N)c(Sc3ccc(Cl)cc3Cl)nc2C)cs1`, -16.9% (inactive). To `CCOc1ccc2[nH]c(=O)c(CN(Cc3ccc(C)cc3)C(=O)N3CCCC3)cc2c1` belongs -12.4% (inactive); to `Cc1cc(NC(=O)CSc2ccc3nnc(-c4cccs4)n3n2)no1`, -20.2% (inactive).

`O=C(CCC(=O)N1CCN(S(=O)(=O)c2ccccc2)CC1)c1cccs1`: the activity change, less the hit threshold is -13.6% (inactive). The figure for `Cc1nn(-c2ccccc2)c(C)c1S(=O)(=O)O` is -13.9% (inactive); for `CCOC(=O)c1c(N2C(=O)Nc3ccccc3N2O)n[nH]c1-c1cccc(Cl)c1` it is -9.4% (inactive). The figure for `CCc1ccc(/C=C/C(=O)c2cc(Br)ccc(=O)c2O)cc1` is -8.6% (inactive); for `CCCSC(=S)c1c(C)[nH]n(-c2ccccc2)c1=O` it is 49.7% (active). For the compound `Oc1ccc2[nH]cnc2c1CN1CCCCC1`, the activity change, less the hit threshold was -16.5% (inactive). `Cc1ccc(-c2nc3c(Cl)cc(Cl)cc3c(=O)n2O)cc1`: the activity change, less the hit threshold is 142% (active). With `Cc1cc(NC(C)C)n2c(nc3ccccc32)c1C#N`, the activity change, less the hit threshold was -21.5% (inactive). The figure for `O=C(NC(=S)Nc1ccccc1N1CCCCC1)c1cccs1` is -23.1% (inactive); for `CO/N=C(\CCC(=O)O)c1cccs1` it is -9.3% (inactive); for `CCOC(=O)c1[nH]c(=O)[nH]c1COC(=O)c1cc2ccccc2o1` it is -20.5% (inactive).

For the compound `COc1ccc(CCNC(=O)c2ccc3c(c2)OCO3)cc1`, the activity change, less the hit threshold was -18% (inactive). To `O=c1[nH]c(=S)[nH]c2c1C(c1ccc(Br)cc1)c1c([nH]c(=S)[nH]c1=O)O2` belongs -17.1% (inactive). The figure for `Cc1ccc(-c2onc3ccc(Cl)cc23)cc1` is -16.5% (inactive); for `O=C(CCN1C(=O)/C(=C\C=C\c2ccccc2)SC1=S)Nc1cccc(C(=O)O)c1` it is -20.7% (inactive); for `CC1Cc2ccccc2N1C(=S)NC(=O)c1ccc(Cl)cc1Cl` (centres undefined) it is 52.5% (active).

For the compound `COc1ccc(-c2cc(C(F)(F)F)nc(SCC(=O)NCc3cccs3)n2)cc1`, the activity change, less the hit threshold was -14.1% (inactive).

In the case of `O=C(Nc1ccc(Cl)c(-c2nc3ccccc3[nH]2)c1)c1cccnc1`, the activity change, less the hit threshold is -40.7% (inactive). The figure for `O=C(COc1ccccc1)NC(=S)N1CCc2ccccc21` is 2.7% (active).
